The source made the active and inactive calls. Rule for the calls: active = hit-call score of the fitted dose curve at least 0.9, where 1 is the maximum; inactive = score below 0.9.

Holding throughout (conditions): mRNA level, 48 h; actives raise or lower the signal
Read-out in one experiment: MYC, MYC (gene 4609)
Put plainly: LTEA_HepaRG_MYC: Life Technologies and Expression Analysis (LTEA) Assay for MYC using HepaRG (AID 2283518). The essentials: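 Differentiated human HepaRG cells, plated 48 h then switched to serum-free induction medium, were exposed in duplicate for 48 h to 8-point half-log series up to 100 uM in 0.5% DMSO. MYC mRNA measured by qRT-PCR, normalized to ACTB/GAPDH/POLR2A.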

Read-out in experiment [1]: matrix metalloproteinase-3 (MMP3), MMP3 (gene 4314)
The experiment can be described thus: LTEA_HepaRG_MMP3: Life Technologies and Expression Analysis (LTEA) Assay for matrix metalloproteinase-3 (MMP3) using HepaRG (AID 2283519). The method, boiled down: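 Human liver HepaRG cultures received chemicals (top concentration 100 uM, 0.5% DMSO) for 48 h in duplicate. MMP3 mRNA induction or loss was then assessed via TaqMan qRT-PCR with housekeeping-gene normalisation.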

Read-out in experiment [2]: Paternally Expressed 10 (PEG10), PEG10 (gene 23089)
The experiment can be described thus: LTEA_HepaRG_PEG10: Life Technologies and Expression Analysis (LTEA) Assay for Paternally Expressed 10 (PEG10) using HepaRG (AID 2283520).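 For AC50: PEG10 transcript by qRT-PCR normalised to ACTB GAPDH and POLR2A.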 The method, boiled down:
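qRT-PCR read-out: PEG10 mRNA normalised to three housekeeping genes, fitted bidirectionally against 0.5% DMSO vehicle. HepaRG cells received test chemicals for 48 h in serum-free induction medium, 8 points, top 100 uM, half-log steps.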

Read-out in experiment [3]: Protein phosphatase 2A (PPP2R4), PTPA (gene 5524)
The experiment can be described thus: LTEA_HepaRG_PPP2R4: Life Technologies and Expression Analysis (LTEA) Assay for Protein phosphatase 2A (PPP2R4) using HepaRG (AID 2283522). The essentials:
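HepaRG, 48 h exposure, 8-pt half-log series from 100 uM, 0.5% DMSO vehicle, duplicates. Readout: PPP2R4 mRNA, Fluidigm qRT-PCR, housekeeping-normalized. Bidirectional curve fit vs DMSO baseline.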

Read-out in experiment [4]: Phosphatase and tensin (PTEN), PTEN (gene 5728)
Put plainly: LTEA_HepaRG_PTEN: Life Technologies and Expression Analysis (LTEA) Assay for Phosphatase and tensin (PTEN) using HepaRG (AID 2283523). The method, boiled down:
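Expression of PTEN is quantified in the human liver line HepaRG following two days of dosing (top concentration 100 uM, half-log dilutions, 0.5% DMSO). Values derive from bidirectional curve fitting relative to DMSO controls.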

Read-out in experiment [5]: solute carrier (SLC22A1), SLC22A1 (gene 6580)
The experiment can be described thus: LTEA_HepaRG_SLC22A1: Life Technologies and Expression Analysis (LTEA) Assay for solute carrier (SLC22A1) using HepaRG (AID 2283524). The method, boiled down: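 Transcript induction or suppression of SLC22A1 in human HepaRG cultures is scored after 48 h chemical treatment, with DMSO (0.5%) as baseline for bidirectional fitting. Concentrations span eight half-log points topping at 100 uM.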

Read-out in experiment [6]: Pyruvate Dehydrogenase Kinase 4 (PDK4), PDK4 (gene 5166)
Put plainly: LTEA_HepaRG_PDK4: Life Technologies and Expression Analysis (LTEA) Assay for Pyruvate Dehydrogenase Kinase 4 (PDK4) using HepaRG (AID 2283525). The method, boiled down:
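Eight-point, half-log concentration series (max 100 uM, 0.5% DMSO) applied to differentiated HepaRG cells for 48 h in duplicate. Endpoint: PDK4 mRNA induction or repression by qRT-PCR against DMSO baseline.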

Read-out in experiment [7]: NAD(P)H dehydrogenase [quinone] 1 (NQO1), NQO1 (gene 1728)
Put plainly: LTEA_HepaRG_NQO1: Life Technologies and Expression Analysis (LTEA) Assay for NAD(P)H dehydrogenase [quinone] 1 (NQO1) using HepaRG (AID 2283526). The method, boiled down:
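qRT-PCR read-out (Fluidigm TaqMan), normalized to three housekeeping genes, after 48 h chemical exposure of HepaRG cells. Concentrations: eight points, top 100 uM, half-log steps, 0.5% DMSO vehicle. Gain or loss of signal fitted relative to DMSO.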

Read-out in experiment [8]: Nuclear factor erythroid 2-related factor 2 (Homo sapiens) (UniProt Q16236)
The experiment can be described thus: LTEA_HepaRG_NFE2L2: Life Technologies and Expression Analysis (LTEA) Assay for Nuclear factor erythroid 2-related factor 2 (NFE2L2) Transcription Factor using HepaRG (AID 2283527).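 For outcome: TaqMan qRT-PCR transcript level normalised to ACTB GAPDH and POLR2A housekeeping genes.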 The method, boiled down: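 Human liver HepaRG line treated in duplicate for 48 h with an eight-point series topping at 100 uM. Gene expression of NFE2L2 by qRT-PCR, bidirectionally fitted against the vehicle control.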

Read-out in experiment [9]: succinate dehydrogenase complex iron sulfur subunit B (SDHB), SDHB (gene 6390)
The experiment can be described thus: LTEA_HepaRG_SDHB: Life Technologies and Expression Analysis (LTEA) Assay for succinate dehydrogenase complex iron sulfur subunit B (SDHB) using HepaRG (AID 2283528). The method, boiled down:
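HepaRG cells (~100,000/well, plated 48 h) exposed in duplicate for 48 h in serum-free induction medium to 8-point half-log series from 100 uM in 0.5% DMSO; mRNA by qRT-PCR normalised to ACTB, GAPDH, POLR2A; bidirectional fit versus DMSO.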

Read-out in experiment [10]: Signal transducer and activator of transcription 3 (Homo sapiens) (UniProt P40763)
The experiment can be described thus: LTEA_HepaRG_STAT3: Life Technologies and Expression Analysis (LTEA) Assay for Signal transducer and activator of transcription (STAT3) using HepaRG (AID 2283529). The method, boiled down: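 In this transcriptional endpoint, HepaRG cultures receive test chemicals at up to 100 uM for 48 h, tested in duplicate. STAT3 mRNA is normalized to ACTB, GAPDH and POLR2A.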

Read-out in experiment [11]: solute carrier (SLCO1B1), SLCO1B1 (gene 10599)
The experiment can be described thus: LTEA_HepaRG_SLCO1B1: Life Technologies and Expression Analysis (LTEA) Assay for solute carrier (SLCO1B1) using HepaRG (AID 2283530). The essentials:
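Differentiated human HepaRG cells, plated 48 h, switched to serum-free induction medium and exposed in duplicate for 48 h to 8 half-log concentrations (top 100 uM) in 0.5% DMSO. SLCO1B1 mRNA by TaqMan qRT-PCR, normalized to ACTB/GAPDH/POLR2A.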

Read-out in experiment [12]: sulfotransferase 2A1 (SULT2A1), SULT2A1 (gene 6822)
The experiment can be described thus: LTEA_HepaRG_SULT2A1: Life Technologies and Expression Analysis (LTEA) Assay for sulfotransferase 2A1 (SULT2A1) using HepaRG (AID 2283531). The essentials: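 Differentiated human HepaRG cells in serum-free induction medium were exposed for 48 h to eight half-log concentrations (top 100 uM, 0.5% DMSO). SULT2A1 mRNA was measured by qRT-PCR, normalized to ACTB, GAPDH and POLR2A, and fitted bidirectionally against DMSO.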

Read-out in experiment [13]: Transforming Growth Factor (TGFA), TGFA (gene 7039)
Put plainly: LTEA_HepaRG_TGFA: Life Technologies and Expression Analysis (LTEA) Assay for Transforming Growth Factor (TGFA) using HepaRG (AID 2283532). The essentials: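 Gene expression of TGFA was quantified by qRT-PCR after human HepaRG cells were treated for 48 h with test chemicals (eight concentrations, highest 100 uM, 0.5% DMSO). Activity in either direction was fitted relative to DMSO.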

Read-out in experiment [14]: Transforming Growth Factor (TGFB1), TGFB1 (gene 7040)
The experiment can be described thus: LTEA_HepaRG_TGFB1: Life Technologies and Expression Analysis (LTEA) Assay for Transforming Growth Factor (TGFB1) Transporter using HepaRG (AID 2283533). The method, boiled down:
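Differentiated human HepaRG cells in serum-free induction medium were exposed in duplicate for 48 h to eight concentrations (top 100 uM, half-log steps, 0.5% DMSO). TGFB1 mRNA was quantified by qRT-PCR, normalized to ACTB, GAPDH, POLR2A, and fitted bidirectionally against DMSO.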

Read-out in another experiment: TIMP1, TIMP1 (gene 7076)
The experiment can be described thus: LTEA_HepaRG_TIMP1: Life Technologies and Expression Analysis (LTEA) Assay for TIMP1 using HepaRG (AID 2283534).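 For outcome: TaqMan qRT-PCR signal normalized to ACTB GAPDH and POLR2A housekeeping genes.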 The essentials: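 Differentiated human HepaRG cells in serum-free induction medium were exposed 48 h to chemicals (8 half-log concentrations, top 100 uM, 0.5% DMSO). TIMP1 mRNA was quantified by TaqMan qRT-PCR, normalized to ACTB/GAPDH/POLR2A; bidirectional fit versus DMSO.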

Read-out in experiment [15]: Tumor necrosis factor receptor 1 (TNFRSF1A), TNFRSF1A (gene 7132)
The experiment can be described thus: LTEA_HepaRG_TNFRSF1A: Life Technologies and Expression Analysis (LTEA) Assay for Tumor necrosis factor receptor 1 (TNFRSF1A) using HepaRG (AID 2283535). The essentials: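 Differentiated human HepaRG cells were exposed in duplicate for 48 h in serum-free induction medium to eight concentrations (top 100 uM, half-log steps, 0.5% DMSO). TNFRSF1A mRNA was quantified by qRT-PCR, normalized to ACTB, GAPDH and POLR2A, then fitted bidirectionally against DMSO.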

Read-out in experiment [16]: Thyroid Hormone Responsive (THRSP), THRSP (gene 7069)
The experiment can be described thus: LTEA_HepaRG_THRSP: Life Technologies and Expression Analysis (LTEA) Assay for Thyroid Hormone Responsive (THRSP) using HepaRG (AID 2283536). The essentials: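 Cell model: human HepaRG, approx. 100,000 cells/well, 0.5% DMSO vehicle. Exposure lasts 48 h; phenobarbital 1 mM serves as induction positive control. Gene expression is measured by qRT-PCR against three endogenous control genes.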

Read-out in experiment [17]: UDP glucuronosyltransferase (UGT1A1), UGT1A1 (gene 54658)
Put plainly: LTEA_HepaRG_UGT1A1: Life Technologies and Expression Analysis (LTEA) Assay for UDP glucuronosyltransferase (UGT1A1) using HepaRG (AID 2283538). The method, boiled down:
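HepaRG, 48 h chemical exposure (top 100 uM, half-log 8-pt, 0.5% DMSO vehicle), duplicate wells; qRT-PCR (TaqMan, Fluidigm array) for UGT1A1 mRNA, housekeeping-normalized; bidirectional curve fit vs DMSO baseline.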

Read-out in experiment [18]: Nuclear factor NF-kappa-B p105 subunit (Homo sapiens) (UniProt P19838)
The experiment can be described thus: LTEA_HepaRG_NFKB1: Life Technologies and Expression Analysis (LTEA) Assay for Nuclear Factor Kappa B Subunit 1 (NFKB1) using HepaRG (AID 2283521).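 Note: TaqMan qRT-PCR transcript normalised to ACTB GAPDH and POLR2A housekeeping genes.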 The method, boiled down: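 Differentiated human HepaRG cells in serum-free induction medium with 0.5% DMSO were exposed for 48 h to eight half-log concentrations, top 100 uM, in duplicate. NFKB1 mRNA measured by Fluidigm TaqMan qRT-PCR, normalised to ACTB, GAPDH and POLR2A; bidirectional fit versus DMSO.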

Sequence of Nuclear factor erythroid 2-related factor 2 (Homo sapiens) (Q16236 whole entry, looked up): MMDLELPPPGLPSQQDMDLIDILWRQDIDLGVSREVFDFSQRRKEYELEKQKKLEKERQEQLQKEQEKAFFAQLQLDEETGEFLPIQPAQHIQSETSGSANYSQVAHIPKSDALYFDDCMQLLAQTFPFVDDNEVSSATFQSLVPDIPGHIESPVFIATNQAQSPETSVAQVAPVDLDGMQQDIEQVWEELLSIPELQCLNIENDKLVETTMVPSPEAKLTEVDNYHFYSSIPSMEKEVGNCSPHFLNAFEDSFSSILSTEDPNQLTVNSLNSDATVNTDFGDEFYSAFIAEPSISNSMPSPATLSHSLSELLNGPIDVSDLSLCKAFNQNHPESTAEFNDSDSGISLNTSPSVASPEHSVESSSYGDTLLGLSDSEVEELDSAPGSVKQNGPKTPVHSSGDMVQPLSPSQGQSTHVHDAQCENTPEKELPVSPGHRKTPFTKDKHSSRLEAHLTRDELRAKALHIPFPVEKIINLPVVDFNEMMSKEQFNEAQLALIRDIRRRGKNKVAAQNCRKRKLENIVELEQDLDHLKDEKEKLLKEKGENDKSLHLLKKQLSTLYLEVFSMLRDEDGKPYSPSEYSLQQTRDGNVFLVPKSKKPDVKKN
Sequence of Signal transducer and activator of transcription 3 (Homo sapiens) (P40763 whole entry, looked up): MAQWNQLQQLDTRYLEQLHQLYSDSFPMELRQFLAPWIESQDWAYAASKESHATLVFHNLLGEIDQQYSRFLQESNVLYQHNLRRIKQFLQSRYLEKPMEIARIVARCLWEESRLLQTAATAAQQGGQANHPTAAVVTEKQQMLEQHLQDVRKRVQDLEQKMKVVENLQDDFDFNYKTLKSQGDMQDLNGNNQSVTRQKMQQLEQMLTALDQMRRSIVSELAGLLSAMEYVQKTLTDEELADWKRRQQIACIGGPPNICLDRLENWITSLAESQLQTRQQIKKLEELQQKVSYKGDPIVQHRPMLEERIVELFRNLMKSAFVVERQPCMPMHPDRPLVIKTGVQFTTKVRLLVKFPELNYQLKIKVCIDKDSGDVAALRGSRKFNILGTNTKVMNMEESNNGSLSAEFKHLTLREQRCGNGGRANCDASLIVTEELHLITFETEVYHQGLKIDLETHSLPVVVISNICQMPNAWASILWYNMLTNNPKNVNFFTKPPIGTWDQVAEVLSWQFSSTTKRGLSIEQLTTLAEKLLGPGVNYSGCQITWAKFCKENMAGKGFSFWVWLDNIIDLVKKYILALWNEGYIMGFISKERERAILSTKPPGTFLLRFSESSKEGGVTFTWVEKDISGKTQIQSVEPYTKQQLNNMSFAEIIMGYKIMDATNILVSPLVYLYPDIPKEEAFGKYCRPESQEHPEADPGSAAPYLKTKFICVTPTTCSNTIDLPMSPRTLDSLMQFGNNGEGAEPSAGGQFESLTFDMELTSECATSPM
Sequence of Nuclear factor NF-kappa-B p105 subunit (Homo sapiens) (P19838 whole entry, looked up): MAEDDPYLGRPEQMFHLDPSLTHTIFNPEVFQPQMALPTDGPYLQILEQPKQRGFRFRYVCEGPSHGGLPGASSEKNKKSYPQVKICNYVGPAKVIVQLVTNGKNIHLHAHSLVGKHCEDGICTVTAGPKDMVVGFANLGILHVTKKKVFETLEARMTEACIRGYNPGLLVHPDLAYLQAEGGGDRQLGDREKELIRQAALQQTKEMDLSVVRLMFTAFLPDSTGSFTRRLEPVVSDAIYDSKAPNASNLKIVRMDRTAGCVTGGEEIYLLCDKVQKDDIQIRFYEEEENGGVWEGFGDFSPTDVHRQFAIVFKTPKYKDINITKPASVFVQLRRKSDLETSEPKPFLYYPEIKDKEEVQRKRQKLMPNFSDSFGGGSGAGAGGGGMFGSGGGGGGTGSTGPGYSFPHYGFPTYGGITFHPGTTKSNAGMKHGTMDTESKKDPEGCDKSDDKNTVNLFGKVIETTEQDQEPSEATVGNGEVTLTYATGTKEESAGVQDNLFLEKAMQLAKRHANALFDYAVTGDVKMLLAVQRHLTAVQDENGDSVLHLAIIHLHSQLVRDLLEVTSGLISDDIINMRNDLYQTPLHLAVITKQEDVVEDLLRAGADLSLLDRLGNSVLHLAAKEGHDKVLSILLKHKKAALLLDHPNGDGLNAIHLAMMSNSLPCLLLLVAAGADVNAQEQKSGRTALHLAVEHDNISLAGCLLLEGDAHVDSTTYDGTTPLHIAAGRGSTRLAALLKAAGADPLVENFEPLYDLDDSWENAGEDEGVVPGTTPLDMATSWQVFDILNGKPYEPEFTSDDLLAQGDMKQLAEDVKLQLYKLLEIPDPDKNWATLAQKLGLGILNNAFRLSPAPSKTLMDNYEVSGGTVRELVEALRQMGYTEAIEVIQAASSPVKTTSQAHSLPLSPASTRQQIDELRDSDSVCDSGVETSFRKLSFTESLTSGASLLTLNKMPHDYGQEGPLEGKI

Usually AC50 stands for the concentration giving half of the maximal activity seen. Regarding `CC(C)C(=O)Nc1ccc([N+](=O)[O-])c(C(F)(F)F)c1`, the AC50 with MYC, MYC (gene 4609) was 50 µM (active); in experiment [1], 79.6 µM (active); in [2] it was 13.5 µM (active); in [5], 45.4 µM (active); in [6], 9.61 µM (active); in experiment [7], 50 µM (active). The concentration at half-maximal activity (AC50) was 50 µM (active) in [8]; 63.6 µM (active) in [11]; 79.6 µM (active) in experiment [12]; 82.3 µM (active) in [13]; 28.7 µM (active) with TIMP1, TIMP1 (gene 7076); 10.9 µM (active) in [16]. Besides, the AC50 in experiment [17] was 90.1 µM (active). For the same molecule, the molecule was called inactive in experiment [3], in experiment [4], in [9], in experiment [10], in experiment [14] and in [15].

On to `O=C(O)c1cccc(C(=O)O)c1`, for which the outcome was “inactive” with MYC, MYC (gene 4609); “inactive” in [1]; “inactive” in experiment [2]; “inactive” in experiment [3]; “inactive” in experiment [4]; “inactive” in experiment [5]. In addition, the molecule was classed as inactive in [8], in experiment [9], in experiment [10], in [11], in experiment [12] and in [13]. The outcome with TIMP1, TIMP1 (gene 7076) is “inactive”; in experiment [15], “inactive”; in [16], “inactive”.

As for `CC(C)CCCCCCOC(=O)C1CCCCC1C(=O)OCCCCCCC(C)C` (configuration not stated), the outcome with MYC, MYC (gene 4609) is “inactive”; in experiment [1], “inactive”; in [2], “inactive”; in experiment [18], “inactive”; in experiment [3] it was “inactive”; in experiment [4] it was “inactive”. The outcome in experiment [5], in [8], in experiment [9], in [10], in [11] and in [13] was inactive. Besides, the outcome is “inactive” in experiment [14]; “inactive” with TIMP1, TIMP1 (gene 7076); “inactive” in [16]. Also, in experiment [15], the AC50 is 0.00316 µM (active).

With `CCCCN1C(=O)[C@@H]([C@H](O)C2CCCCC2)NC(=O)C12CCN(Cc1ccc(Oc3ccc(C(=O)O)cc3)cc1)CC2`, the AC50 with MYC, MYC (gene 4609) is 7.67 µM (active); in experiment [1], 0.267 µM (active); in experiment [2] it was 1.01 µM (active); in experiment [3], 3.88 µM (active); in experiment [4], 2.98 µM (active); in experiment [5], 1.72 µM (active). For the same molecule, the AC50 in experiment [8] was 2 µM (active); in experiment [9], 1.56 µM (active); in experiment [10] it was 3.21 µM (active); in experiment [11] it was 1.92 µM (active); in experiment [14], 0.34 µM (active); in [15] it was 6.08 µM (active). Further, the AC50 was 1.27 µM (active) in experiment [16] and 2.79 µM (active) in [17]. The outcome in experiment [18] was “inactive”; in experiment [13], “inactive”; with TIMP1, TIMP1 (gene 7076), “inactive”.
